Test results from PubChem BioAssay (Tox21).
Where “and” joins values, the source holds several entries; their conditions need not be identical. Equal values may be shown once. Records with an inconclusive call do not appear. A structure can be active in one record and inactive in another. Calls of active or inactive are those of the source. Unless noted, calls follow the shape of the dose curve; as a rule, active = well fitted curve in the direction sought with a large enough effect in the repeat runs; inconclusive = weak or mixed curves; inactive = no such curve, though single readings can be large; an effect the other way counts as inactive or inconclusive.

What was measured:
[1] = qHTS assay to identify small molecule antagonists of the estrogen receptor alpha (ER-alpha) signaling pathway using the BG1 cell line in the presence of 0.1 nM 17-beta-estradiol - cell viability counter screen (AID 1259241); also: nearly all actives have a fitted effect of over 40% in size
In short: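 VM7Luc4E2 cells (endogenous ER-alpha, 4×ERE-luciferase), hormone-starved 5 days in charcoal-stripped FBS, were treated with compounds plus 0.1 nM 17beta-estradiol for 22 hr at 37C; viability read in same wells as CellTiter-Fluor live-cell protease fluorescence.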

[2] = qHTS assay to identify small molecule antagonists of the androgen receptor (AR) signaling pathway using the MDA cell line in the presence of 0.5 nM R1881 - cell viability counter screen (AID 1259242); also: nearly all actives have a fitted effect of over 45% in size; also: potency is read from the fitted curve at half-maximal effect
In short: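 R1881 at 0.5 nM final stimulated MDA-kb2 cells during 16 hr compound treatment at 37C. Cytotoxicity read: CellTiter-Fluor fluorescence after 30 min.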

[3] = target: Estrogen receptor (Homo sapiens) (UniProt P03372); test: qHTS assay to identify small molecule antagonists of the estrogen receptor alpha (ER-alpha) signaling pathway using the BG1 cell line in the presence of 0.1 nM 17-beta-estradiol (AID 1259244); also: nearly all actives have a fitted effect of over 50% in size; also: potency is read from the fitted curve at half-maximal effect
In short: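 VM7Luc4E2; 4xERE-luciferase; 0.1 nM E2 final; 22 h co-incubation, 37C; ONE-Glo luminescence after 30 min at room temperature.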

[4] = qHTS assay to identify small molecule HDAC inhibitors (AID 1259364); also: potency is read from the fitted curve at half-maximal effect;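 also: wild-type HCT-116 cells with endogenous class I/II HDAC activity; nearly all actives have a fitted effect of over 45% in size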
In short: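 Relative class I and II HDAC activity is taken from the luminogenic signal in HCT-116 cells, with compound exposure 2 hr and reagent development 30 min at room temperature.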

[5] = qHTS assay to identify small molecule HDAC inhibitors - cell viability counter screen (AID 1259365); also: nearly all actives have a fitted effect of over 50% in size; also: potency is read from the fitted curve at half-maximal effect
In short: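 Wild-type HCT-116 cells were seeded at 1,500 per well, incubated overnight at 37 C, then exposed to compounds in DMSO for 2hr. Viability was read by CellTiter-Glo luminescence after 30min at room temperature.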

[6] = qHTS assay to identify small molecule agonists of the sonic hedgehog signaling (Shh) pathway - cell viability counter screen (AID 1259366); also: nearly all actives have a fitted effect of over 50% in size; also: potency is read from the fitted curve at half-maximal effect
In short: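 NIH/3T3-derived 3T3 Gli1-Luc cells (stable Gli1-responsive firefly luciferase reporter) were seeded, rested 4 hr at 37 C/5% CO2, then exposed to compounds in DMSO for 24 hr; viability was read by CellTiter-Fluor fluorescence in the same wells.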

[7] = qHTS assay to identify small molecule antagonists of the sonic hedgehog signaling (Shh) pathway - cell viability counter screen (AID 1259367); also: nearly all actives have a fitted effect of over 55% in size; also: potency is read from the fitted curve at half-maximal effect
In short: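 NIH/3T3-derived Gli1-Luc reporter cells, 2,000/well, plated 4 hr before compound addition, then stimulated with conditioned medium for 24 hr at 37C. Viability measured in the same wells by CellTiter-Fluor fluorescence, reagent added at 23 hr for 1 hr.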

[8] = qHTS assay to identify small molecule agonists of the sonic hedgehog signaling (Shh) pathway (AID 1259368; calls by dose curve; also: series mostly up to about 92 µM; nearly all actives have a fitted effect of over 15% in size)
In short: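 Mouse fibroblast (NIH/3T3) reporter cells with stably integrated Gli1-Luc were treated 24 hr with compound; firefly luciferase luminescence served as the read-out.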

[9] = qHTS assay to identify small molecule phospholipidosis (PLD) inducers (AID 1259344; active = well fitted curve in the direction sought with a large enough effect; an effect the other way counts as inactive or inconclusive)
In short: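 HepG2 cells, 900/well, treated with compound plus LipidTOX Red for 24 h at 37 C; amiodarone positive and DMSO negative controls. Fixed with paraformaldehyde/Hoechst, then high-content imaging scored LipidTOX pit count and integrated intensity per well and per cell.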

Measured: Potency

Estrogen receptor (Homo sapiens), sequence (P03372 whole entry, looked up): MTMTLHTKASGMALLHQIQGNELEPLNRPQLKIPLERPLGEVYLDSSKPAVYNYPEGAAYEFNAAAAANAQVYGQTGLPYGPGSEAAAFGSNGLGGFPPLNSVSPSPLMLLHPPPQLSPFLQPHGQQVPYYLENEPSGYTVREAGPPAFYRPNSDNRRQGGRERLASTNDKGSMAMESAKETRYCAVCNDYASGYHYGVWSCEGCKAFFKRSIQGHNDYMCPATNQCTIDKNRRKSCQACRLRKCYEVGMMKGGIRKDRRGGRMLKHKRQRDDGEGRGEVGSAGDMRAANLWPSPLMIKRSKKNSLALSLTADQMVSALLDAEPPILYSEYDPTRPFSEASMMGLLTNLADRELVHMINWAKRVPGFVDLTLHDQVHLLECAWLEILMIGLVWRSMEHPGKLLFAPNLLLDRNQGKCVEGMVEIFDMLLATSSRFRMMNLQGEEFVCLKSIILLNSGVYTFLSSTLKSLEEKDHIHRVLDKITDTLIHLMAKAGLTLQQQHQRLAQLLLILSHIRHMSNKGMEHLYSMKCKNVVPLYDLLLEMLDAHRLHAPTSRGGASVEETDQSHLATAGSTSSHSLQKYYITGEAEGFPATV

Cc1cc(Cc2cc(C)cc(C(C)(C)C)c2O)c(O)c(C(C)(C)C)c1
active: [2] 30.8 µM | [3] 27.4 µM | [6] 43.5 µM | [7] 61.4 µM
inactive: [1] | [4] | [5] | [8]

CC(COc1ccccc1)N(CCCl)Cc1ccccc1 (stereo not drawn)
55 µM (active) and inactive: [2]
not listed: [3]
inactive: all other assays above

CC(C)(C)NCC(O)c1cc(O)cc(O)c1 (stereo not drawn)
not listed: [3]
inactive: all other assays above

O=S(=O)(O)c1ccc2nc(-c3ccccc3)[nH]c2c1
active: [4] 732 nM and 668 nM | [5] 23.2 µM
not listed: [3]
inactive: all other assays above

Nc1ccc2cc3ccccc3cc2c1
inactive: [1] | [2] | [3] | [5]

CCCCC/C=C/CC1CC(=O)OC1=O (stereo not drawn)
not listed: [9]
inactive: all other assays above

CCCN[C@H]1CCc2nc(N)sc2C1
not listed: [3]
inactive: all other assays above

Cc1cc(C(C)(C)C)c(O)c(C(C)(C)C)c1
not listed: [3]
inactive: all other assays above

CNC1(C)C2CCC(C2)C1(C)C (stereo not drawn)
not listed: [3]
inactive: all other assays above
